# Test results taken from PMC7862700, “An all-to-all approach to the identification of sequence-specific readers for epigenetic DNA modifications on cytosine”.
# What was measured:
# Experiment in all cases: DAPPL (digital affinity profiling via proximity ligation, sequencing); 10 mM Tris-HCl pH 7.5, 50 mM NaCl, 1 mM DTT, 4% glycerol, room temperature, 30 min; GST-TFs on glutathione beads, 16-mer random dsDNA library, 0.1% formaldehyde crosslink after washing; high values mean tight binding
# Conditions in all cases: protein: recombinant; tags: N-terminal GST; dsDNA, one strand shown
# [1] = target: T1, FLI1 (Homo sapiens, UniProt Q01543 1-452)
# T1 sequence: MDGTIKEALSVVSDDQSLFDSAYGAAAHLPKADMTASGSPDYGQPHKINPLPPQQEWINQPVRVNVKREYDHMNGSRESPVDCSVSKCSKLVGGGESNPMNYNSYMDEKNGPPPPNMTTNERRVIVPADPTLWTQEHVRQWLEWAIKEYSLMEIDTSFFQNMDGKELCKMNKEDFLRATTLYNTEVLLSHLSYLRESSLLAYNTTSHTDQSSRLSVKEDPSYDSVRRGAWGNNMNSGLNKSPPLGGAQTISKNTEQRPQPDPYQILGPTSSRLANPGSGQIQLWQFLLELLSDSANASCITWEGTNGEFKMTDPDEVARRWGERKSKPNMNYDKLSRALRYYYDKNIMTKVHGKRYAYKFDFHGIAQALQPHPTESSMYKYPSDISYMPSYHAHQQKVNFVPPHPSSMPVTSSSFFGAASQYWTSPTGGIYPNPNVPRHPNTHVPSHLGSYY
# Method in brief: (§1)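 Binding signal is given per hexamer as its read frequency for a factor divided by its frequency in the tag-only sample. GST-fused human transcription factors were expressed in yeast, captured on glutathione beads, barcoded with DNA and pooled with that sample, then incubated with 200 nmole of a 16-mer random double-stranded DNA library in Tris/NaCl/DTT/glycerol buffer for 30 min at room temperature. The pools were then washed, crosslinked, proximity-ligated, amplified by PCR and sequenced on an Illumina NextSeq500.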
# [2] = target: T2, ELK1 (Homo sapiens, UniProt P19419 1-428)
# T2 sequence: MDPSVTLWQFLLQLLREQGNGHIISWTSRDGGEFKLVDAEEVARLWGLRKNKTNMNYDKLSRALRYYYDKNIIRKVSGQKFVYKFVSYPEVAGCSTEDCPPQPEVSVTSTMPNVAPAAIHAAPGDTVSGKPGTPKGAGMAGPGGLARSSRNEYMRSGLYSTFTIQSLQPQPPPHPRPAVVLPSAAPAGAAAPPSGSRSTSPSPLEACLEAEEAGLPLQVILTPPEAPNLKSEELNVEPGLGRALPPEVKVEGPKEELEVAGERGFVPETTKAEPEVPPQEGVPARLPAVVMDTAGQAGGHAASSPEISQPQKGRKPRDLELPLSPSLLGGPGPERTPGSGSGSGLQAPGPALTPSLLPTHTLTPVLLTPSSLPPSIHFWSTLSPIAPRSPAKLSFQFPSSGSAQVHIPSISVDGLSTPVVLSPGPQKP
# Method in brief: as §1
# [3] = target: T3, GABPA (Homo sapiens, UniProt Q06546 1-454)
# T3 sequence: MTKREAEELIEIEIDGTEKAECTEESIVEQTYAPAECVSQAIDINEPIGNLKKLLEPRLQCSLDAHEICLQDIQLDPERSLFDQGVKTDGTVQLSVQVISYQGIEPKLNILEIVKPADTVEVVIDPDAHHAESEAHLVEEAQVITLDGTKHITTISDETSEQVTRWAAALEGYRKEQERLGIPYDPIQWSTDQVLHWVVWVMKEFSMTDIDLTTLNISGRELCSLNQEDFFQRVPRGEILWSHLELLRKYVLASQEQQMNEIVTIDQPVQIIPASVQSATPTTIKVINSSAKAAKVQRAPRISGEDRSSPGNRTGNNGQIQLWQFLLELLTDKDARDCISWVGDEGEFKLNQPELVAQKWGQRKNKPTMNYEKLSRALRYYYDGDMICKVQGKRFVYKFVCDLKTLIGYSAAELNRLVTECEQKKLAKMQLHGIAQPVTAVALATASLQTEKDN
# Method in brief: as §1
# [4] = target: T4, ERG (Homo sapiens, UniProt P11308 1-479)
# T4 sequence: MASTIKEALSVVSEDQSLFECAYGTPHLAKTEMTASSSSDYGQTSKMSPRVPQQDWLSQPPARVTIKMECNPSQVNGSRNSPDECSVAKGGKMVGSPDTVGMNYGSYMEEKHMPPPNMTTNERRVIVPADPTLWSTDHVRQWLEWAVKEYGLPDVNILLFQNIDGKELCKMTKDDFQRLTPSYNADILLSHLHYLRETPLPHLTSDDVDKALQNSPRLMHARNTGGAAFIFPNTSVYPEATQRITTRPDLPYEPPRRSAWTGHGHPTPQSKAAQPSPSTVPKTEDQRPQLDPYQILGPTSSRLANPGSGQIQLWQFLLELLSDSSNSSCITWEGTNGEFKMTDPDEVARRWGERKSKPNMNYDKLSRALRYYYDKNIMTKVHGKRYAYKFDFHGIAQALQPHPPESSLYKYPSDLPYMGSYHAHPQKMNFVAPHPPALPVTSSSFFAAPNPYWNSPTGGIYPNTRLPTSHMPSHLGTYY
# Method in brief: as §1
# [5] = target: ELF1 (Homo sapiens, UniProt P32519 1-619)
# Method in brief: as §1
# [6] = target: T5, EHF (Homo sapiens, UniProt Q9NZC4 1-300)
# T5 sequence: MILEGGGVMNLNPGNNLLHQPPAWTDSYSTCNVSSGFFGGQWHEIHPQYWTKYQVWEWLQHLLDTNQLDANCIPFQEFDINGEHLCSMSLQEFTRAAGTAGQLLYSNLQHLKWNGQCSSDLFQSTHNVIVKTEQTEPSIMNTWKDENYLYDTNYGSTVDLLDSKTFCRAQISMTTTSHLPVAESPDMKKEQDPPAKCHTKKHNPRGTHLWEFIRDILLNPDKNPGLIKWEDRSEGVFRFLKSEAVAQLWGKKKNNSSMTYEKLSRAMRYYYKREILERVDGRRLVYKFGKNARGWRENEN
# Method in brief: as §1
# [7] = target: SPI1 (Homo sapiens, UniProt P17947 1-270)
# Method in brief: as §1
# [8] = target: SPIB (Homo sapiens, UniProt Q01892 1-262)
# Method in brief: as §1
# [9] = target: T6, ELK3 (Homo sapiens, UniProt P41970 1-407)
# T6 sequence: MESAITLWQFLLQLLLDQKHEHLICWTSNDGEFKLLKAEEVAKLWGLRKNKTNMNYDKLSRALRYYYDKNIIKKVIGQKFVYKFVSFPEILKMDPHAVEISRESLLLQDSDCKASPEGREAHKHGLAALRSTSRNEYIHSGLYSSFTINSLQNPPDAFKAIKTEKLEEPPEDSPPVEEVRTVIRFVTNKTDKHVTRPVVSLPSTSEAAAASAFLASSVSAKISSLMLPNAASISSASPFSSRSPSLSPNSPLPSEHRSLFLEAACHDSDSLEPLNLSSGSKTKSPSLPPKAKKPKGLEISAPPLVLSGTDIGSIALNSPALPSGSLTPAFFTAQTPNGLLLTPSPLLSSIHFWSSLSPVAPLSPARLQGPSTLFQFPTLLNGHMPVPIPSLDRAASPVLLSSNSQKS
# Method in brief: as §1
# [10] = target: T7, FEV (Homo sapiens, UniProt Q99581 1-238)
# T7 sequence: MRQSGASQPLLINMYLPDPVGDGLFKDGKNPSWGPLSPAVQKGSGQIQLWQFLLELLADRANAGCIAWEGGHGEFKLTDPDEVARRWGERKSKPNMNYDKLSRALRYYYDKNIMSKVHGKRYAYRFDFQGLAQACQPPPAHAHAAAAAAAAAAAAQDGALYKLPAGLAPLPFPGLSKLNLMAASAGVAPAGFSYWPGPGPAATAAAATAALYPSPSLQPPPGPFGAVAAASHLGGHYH
# Method in brief: as §1
# [11] = target: ETV5 (Homo sapiens, UniProt P41161 1-510)
# Method in brief: as §1
# [12] = target: T8, SPIC (Homo sapiens, UniProt Q8N5J4 1-248)
# T8 sequence: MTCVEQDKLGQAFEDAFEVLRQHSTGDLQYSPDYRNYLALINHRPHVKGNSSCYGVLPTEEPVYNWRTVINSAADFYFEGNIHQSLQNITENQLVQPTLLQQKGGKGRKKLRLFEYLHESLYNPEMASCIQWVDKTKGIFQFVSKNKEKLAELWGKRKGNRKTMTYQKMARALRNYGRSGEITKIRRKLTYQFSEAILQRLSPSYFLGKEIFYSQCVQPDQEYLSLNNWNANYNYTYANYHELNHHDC
# Method in brief: as §1
# [13] = target: ELF4 (Homo sapiens, UniProt Q99607 1-663)
# Method in brief: as §1
# [14] = target: ETV1 (Homo sapiens, UniProt P50549 1-477)
# Method in brief: as §1
# [15] = target: T9, ERF (Homo sapiens, UniProt P50548 1-548)
# T9 sequence: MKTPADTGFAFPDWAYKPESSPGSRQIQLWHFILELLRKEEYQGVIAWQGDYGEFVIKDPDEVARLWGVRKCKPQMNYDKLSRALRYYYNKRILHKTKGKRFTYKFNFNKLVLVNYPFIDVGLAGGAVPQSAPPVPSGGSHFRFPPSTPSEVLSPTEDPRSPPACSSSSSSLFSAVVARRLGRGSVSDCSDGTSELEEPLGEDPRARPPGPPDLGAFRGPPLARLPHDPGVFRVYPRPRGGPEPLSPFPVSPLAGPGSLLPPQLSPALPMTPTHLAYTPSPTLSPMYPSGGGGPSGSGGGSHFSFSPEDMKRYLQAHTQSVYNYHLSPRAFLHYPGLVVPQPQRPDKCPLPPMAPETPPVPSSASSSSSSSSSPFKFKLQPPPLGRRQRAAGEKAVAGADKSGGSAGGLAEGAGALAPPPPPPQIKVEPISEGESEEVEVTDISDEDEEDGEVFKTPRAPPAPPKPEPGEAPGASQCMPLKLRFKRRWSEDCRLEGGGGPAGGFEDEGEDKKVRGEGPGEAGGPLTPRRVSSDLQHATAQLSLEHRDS
# Method in brief: as §1
# [16] = target: T10, ETV3L (Homo sapiens, UniProt Q6ZN32 1-361)
# T10 sequence: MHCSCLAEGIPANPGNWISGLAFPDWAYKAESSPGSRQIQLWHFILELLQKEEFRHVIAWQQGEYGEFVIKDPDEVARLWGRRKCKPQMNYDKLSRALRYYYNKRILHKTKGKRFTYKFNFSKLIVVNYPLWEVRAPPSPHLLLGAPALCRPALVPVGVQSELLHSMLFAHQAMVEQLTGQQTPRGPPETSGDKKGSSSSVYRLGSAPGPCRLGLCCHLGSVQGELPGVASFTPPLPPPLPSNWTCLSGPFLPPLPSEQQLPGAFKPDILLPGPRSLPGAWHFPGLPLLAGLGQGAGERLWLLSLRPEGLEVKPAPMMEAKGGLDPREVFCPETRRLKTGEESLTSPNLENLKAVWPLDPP
# Method in brief: as §1
# [17] = target: T11, ETS2 (Homo sapiens, UniProt P15036 1-469)
# T11 sequence: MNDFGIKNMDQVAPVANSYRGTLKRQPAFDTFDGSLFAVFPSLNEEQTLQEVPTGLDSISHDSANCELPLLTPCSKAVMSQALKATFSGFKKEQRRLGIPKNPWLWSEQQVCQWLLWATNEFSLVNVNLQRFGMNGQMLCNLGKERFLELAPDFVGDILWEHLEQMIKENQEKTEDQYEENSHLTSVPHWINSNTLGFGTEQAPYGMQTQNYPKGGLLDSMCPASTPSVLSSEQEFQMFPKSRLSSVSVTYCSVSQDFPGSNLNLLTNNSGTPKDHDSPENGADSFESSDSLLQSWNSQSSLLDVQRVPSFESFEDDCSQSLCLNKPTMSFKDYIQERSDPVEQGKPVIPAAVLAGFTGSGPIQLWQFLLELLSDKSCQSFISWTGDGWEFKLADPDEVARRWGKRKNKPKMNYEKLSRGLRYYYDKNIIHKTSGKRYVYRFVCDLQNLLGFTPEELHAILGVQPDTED
# Method in brief: as §1
# [18] = target: T12, ELF5 (Homo sapiens, UniProt Q9UKW6-2 1-255)
# T12 sequence: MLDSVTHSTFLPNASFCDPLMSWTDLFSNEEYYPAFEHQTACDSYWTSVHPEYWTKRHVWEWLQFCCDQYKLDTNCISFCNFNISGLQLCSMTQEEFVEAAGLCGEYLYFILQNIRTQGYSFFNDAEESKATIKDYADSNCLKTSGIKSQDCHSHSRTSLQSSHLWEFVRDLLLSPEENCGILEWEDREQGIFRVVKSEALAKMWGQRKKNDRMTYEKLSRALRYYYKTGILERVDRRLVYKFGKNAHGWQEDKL
# Method in brief: as §1
# [19] = target: T13, ETV3 (Homo sapiens, UniProt P41162-2 1-143)
# T13 sequence: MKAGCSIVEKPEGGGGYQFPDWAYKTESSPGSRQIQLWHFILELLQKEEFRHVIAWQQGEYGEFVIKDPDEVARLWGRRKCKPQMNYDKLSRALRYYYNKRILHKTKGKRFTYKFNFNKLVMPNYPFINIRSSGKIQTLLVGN
# Method in brief: as §1
# [20] = target: ETV6 (Homo sapiens, UniProt P41212 1-452)
# Method in brief: as §1
# Chain of ETV6 (P41212 whole entry): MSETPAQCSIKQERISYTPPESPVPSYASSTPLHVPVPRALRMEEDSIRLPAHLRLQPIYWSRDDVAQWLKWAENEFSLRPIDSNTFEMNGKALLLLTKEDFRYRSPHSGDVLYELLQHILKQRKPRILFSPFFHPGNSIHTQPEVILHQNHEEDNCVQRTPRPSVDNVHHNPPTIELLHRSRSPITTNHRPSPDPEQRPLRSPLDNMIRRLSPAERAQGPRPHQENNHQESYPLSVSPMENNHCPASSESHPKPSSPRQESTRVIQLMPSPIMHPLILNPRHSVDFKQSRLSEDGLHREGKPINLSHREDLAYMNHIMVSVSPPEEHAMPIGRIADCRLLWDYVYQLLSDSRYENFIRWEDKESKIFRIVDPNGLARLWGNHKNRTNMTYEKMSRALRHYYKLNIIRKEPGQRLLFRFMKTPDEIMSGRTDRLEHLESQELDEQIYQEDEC
# Chain of ELF1 (P32519 whole entry): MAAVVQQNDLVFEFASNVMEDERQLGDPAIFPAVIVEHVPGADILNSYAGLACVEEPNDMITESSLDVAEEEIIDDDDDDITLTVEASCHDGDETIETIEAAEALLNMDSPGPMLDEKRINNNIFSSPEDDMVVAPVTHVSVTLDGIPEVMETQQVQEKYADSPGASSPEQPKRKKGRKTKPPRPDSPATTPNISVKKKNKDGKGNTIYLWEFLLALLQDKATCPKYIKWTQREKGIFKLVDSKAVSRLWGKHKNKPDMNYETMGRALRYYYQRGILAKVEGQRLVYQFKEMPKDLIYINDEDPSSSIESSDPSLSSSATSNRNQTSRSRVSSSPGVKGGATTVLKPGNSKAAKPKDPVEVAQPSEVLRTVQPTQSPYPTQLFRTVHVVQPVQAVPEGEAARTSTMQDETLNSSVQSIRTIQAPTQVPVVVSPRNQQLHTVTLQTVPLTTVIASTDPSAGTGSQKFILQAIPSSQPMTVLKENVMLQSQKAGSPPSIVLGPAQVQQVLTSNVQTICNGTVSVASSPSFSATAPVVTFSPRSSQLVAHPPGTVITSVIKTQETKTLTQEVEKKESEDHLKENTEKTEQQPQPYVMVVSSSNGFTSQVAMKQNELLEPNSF
# Chain of ELF4 (Q99607 whole entry): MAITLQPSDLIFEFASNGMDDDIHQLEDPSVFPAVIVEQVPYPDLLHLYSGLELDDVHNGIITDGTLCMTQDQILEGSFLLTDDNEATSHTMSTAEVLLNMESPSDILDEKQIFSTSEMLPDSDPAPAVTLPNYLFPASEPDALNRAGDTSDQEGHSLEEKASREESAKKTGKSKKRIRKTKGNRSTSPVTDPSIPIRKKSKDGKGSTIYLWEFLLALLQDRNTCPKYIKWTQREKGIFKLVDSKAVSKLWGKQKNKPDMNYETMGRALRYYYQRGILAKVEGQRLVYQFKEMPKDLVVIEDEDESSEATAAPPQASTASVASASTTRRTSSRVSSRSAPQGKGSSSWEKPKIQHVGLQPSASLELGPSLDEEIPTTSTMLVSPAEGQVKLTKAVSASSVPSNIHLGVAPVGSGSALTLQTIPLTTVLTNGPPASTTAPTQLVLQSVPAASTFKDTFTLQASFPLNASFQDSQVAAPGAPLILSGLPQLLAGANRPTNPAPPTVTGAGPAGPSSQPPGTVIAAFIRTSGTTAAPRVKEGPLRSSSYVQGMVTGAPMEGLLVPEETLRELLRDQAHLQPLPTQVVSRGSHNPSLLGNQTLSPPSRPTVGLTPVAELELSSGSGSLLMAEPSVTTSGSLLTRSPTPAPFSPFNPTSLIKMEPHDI
# Chain of ETV5 (P41161 whole entry): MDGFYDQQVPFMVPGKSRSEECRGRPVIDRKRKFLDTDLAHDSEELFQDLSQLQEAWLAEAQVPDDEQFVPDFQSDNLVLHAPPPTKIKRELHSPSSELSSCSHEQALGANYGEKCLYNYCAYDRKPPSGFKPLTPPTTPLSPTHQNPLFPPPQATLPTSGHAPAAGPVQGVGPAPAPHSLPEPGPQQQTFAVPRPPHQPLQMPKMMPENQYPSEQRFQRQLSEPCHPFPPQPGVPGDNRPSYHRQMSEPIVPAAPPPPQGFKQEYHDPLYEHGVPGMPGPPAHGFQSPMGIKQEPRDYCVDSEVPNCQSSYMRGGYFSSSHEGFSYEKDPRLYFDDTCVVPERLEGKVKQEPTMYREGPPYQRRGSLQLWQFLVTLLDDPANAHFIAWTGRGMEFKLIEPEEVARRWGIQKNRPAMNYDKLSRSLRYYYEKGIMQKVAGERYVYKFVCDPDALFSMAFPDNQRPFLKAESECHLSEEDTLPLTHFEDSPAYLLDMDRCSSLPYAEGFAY
# Chain of ETV1 (P50549 whole entry): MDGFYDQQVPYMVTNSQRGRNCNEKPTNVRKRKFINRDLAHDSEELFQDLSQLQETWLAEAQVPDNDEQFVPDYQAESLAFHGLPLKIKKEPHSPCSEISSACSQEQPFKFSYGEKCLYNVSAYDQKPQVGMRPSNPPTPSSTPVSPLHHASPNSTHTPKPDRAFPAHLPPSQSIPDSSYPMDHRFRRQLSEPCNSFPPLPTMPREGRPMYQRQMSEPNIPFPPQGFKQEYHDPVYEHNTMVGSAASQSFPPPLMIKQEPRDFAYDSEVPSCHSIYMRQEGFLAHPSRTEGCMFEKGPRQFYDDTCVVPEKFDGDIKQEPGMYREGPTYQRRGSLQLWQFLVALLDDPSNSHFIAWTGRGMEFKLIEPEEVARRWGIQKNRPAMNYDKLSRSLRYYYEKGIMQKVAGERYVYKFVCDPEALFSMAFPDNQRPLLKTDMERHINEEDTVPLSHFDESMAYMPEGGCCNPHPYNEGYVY
# Chain of SPIB (Q01892 whole entry): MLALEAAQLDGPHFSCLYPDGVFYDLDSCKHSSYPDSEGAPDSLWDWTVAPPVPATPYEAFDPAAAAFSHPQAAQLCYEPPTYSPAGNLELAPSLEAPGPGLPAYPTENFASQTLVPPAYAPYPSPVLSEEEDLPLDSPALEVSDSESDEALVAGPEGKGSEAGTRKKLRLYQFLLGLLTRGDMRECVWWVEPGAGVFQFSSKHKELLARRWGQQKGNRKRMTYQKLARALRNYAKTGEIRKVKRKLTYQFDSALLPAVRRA
sequence,measurement,setting,value
AACTGA,binding signal,[1],"1.07 fold enrichment (6-mer frequency, TF over GST control)"
same,binding signal,[2],"1.08 fold enrichment (6-mer frequency, TF over GST control)"
same,binding signal,[3],"1.08 fold enrichment (6-mer frequency, TF over GST control)"
same,binding signal,[4],"1.11 fold enrichment (6-mer frequency, TF over GST control)"
same,binding signal,[5],"1.13 fold enrichment (6-mer frequency, TF over GST control)"
same,binding signal,[6],"1.1 fold enrichment (6-mer frequency, TF over GST control)"
same,binding signal,[7],"1.13 fold enrichment (6-mer frequency, TF over GST control)"
same,binding signal,[8],"1.15 fold enrichment (6-mer frequency, TF over GST control)"
same,binding signal,[9],"1.06 fold enrichment (6-mer frequency, TF over GST control)"
same,binding signal,[10],"1.15 fold enrichment (6-mer frequency, TF over GST control)"
same,binding signal,[11],"1.11 fold enrichment (6-mer frequency, TF over GST control)"
same,binding signal,[12],"1.37 fold enrichment (6-mer frequency, TF over GST control)"
same,binding signal,[13],"1.05 fold enrichment (6-mer frequency, TF over GST control)"
same,binding signal,[14],"1.16 fold enrichment (6-mer frequency, TF over GST control)"
same,binding signal,[15],"1.08 fold enrichment (6-mer frequency, TF over GST control)"
same,binding signal,[16],"1.09 fold enrichment (6-mer frequency, TF over GST control)"
same,binding signal,[17],"1.16 fold enrichment (6-mer frequency, TF over GST control)"
same,binding signal,[18],"1.01 fold enrichment (6-mer frequency, TF over GST control)"
same,binding signal,[19],"1.06 fold enrichment (6-mer frequency, TF over GST control)"
same,binding signal,[20],"1.1 fold enrichment (6-mer frequency, TF over GST control)"
